For some assays here: Measured potencies and affinities stand elsewhere.
Assays:
Parameters in all cases: scale not given: direction of the effect not stated beside the values
[1] = molecular target: Protein translocase subunit SecA (Escherichia coli (strain K12)) (UniProt P10408); assay: Assay to Identify E. coli SecA ATPase Inhibitors; assay type: functional; settings: 30 µM
[2] = molecular target: T1, Ubiquitin-activating enzyme e1, putative (Leishmania donovani (strain BPK282A1)) (UniProt E9BSI1); assay: Leishmania donovani Ubiquitin Activating Enzyme (LdE1); assay type: functional; settings: 30 µM
T1 sequence (whole entry): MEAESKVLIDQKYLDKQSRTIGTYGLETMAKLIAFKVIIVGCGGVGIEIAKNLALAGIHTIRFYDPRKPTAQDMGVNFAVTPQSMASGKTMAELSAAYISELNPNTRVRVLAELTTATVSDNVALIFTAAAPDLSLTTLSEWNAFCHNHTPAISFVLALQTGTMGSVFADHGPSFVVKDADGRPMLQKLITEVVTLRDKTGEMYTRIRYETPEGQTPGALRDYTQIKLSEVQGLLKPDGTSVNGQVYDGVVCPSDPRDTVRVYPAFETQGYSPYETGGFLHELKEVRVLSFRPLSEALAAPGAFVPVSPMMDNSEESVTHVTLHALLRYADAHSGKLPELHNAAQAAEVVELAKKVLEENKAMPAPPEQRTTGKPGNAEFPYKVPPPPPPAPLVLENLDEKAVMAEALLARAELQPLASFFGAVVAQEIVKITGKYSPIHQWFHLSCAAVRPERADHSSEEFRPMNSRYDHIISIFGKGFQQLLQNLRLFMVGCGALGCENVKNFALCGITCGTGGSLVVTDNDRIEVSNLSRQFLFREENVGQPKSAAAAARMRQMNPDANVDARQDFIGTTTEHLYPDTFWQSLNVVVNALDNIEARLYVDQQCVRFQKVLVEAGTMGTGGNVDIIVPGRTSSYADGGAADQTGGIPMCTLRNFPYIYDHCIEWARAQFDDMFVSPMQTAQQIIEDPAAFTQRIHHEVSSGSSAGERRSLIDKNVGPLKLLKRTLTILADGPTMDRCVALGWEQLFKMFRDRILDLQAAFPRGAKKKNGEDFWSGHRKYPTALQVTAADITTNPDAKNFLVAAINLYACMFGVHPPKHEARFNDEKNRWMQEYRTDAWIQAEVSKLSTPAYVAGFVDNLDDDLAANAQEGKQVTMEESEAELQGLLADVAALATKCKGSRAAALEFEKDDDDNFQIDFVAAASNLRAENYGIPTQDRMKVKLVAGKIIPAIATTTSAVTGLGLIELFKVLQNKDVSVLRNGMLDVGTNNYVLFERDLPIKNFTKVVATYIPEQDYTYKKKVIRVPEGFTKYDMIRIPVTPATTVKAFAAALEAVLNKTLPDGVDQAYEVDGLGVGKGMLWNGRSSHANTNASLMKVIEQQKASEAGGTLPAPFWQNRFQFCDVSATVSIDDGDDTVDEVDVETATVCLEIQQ

[3] = molecular target: Sialic acid-binding Ig-like lectin 9 (Homo sapiens) (UniProt Q9Y336); assay: Hs-Siglec9 ALPHAscreen SOP 20170721; settings: 10 µM
Sequence of Sialic acid-binding Ig-like lectin 9 (Homo sapiens) (Q9Y336 whole entry): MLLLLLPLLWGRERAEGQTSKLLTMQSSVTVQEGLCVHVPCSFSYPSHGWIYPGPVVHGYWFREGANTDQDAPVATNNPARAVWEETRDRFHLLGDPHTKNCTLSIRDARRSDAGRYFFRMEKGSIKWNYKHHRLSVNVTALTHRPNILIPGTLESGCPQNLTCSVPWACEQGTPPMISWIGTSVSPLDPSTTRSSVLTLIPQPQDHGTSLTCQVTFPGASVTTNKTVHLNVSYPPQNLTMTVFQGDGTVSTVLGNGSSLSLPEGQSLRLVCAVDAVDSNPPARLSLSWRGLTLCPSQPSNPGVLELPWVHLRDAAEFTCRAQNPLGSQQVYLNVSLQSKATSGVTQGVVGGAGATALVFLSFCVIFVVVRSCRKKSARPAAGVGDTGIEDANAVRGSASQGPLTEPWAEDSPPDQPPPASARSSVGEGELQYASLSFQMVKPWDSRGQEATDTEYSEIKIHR

Trypanosoma cruzi = assay: Trypanosoma cruzi phosphomannomutase and mannose-1-phosphate guanylyltransferase assay; assay type: functional; settings: 10 µM
[4] = molecular target: T2, Arginase-2, mitochondrial (Homo sapiens) (UniProt P78540); assay: in vitro enzyme assay to detect the production of urea directly proportional to the activity of Arginase II; assay type: functional; settings: 33.3 µM; further: in the data most compounds retested in dose-response had high values
T2 sequence (whole entry): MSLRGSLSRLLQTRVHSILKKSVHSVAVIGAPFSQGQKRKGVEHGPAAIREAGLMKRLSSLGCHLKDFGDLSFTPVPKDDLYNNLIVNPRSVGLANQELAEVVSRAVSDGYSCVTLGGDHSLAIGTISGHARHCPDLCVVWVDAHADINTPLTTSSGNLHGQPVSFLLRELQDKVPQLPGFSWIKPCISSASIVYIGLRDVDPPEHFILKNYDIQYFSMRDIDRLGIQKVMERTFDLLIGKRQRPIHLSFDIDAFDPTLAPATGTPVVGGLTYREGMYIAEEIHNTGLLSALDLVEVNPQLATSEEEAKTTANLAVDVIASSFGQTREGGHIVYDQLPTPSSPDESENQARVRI

[5] = molecular target: T3, Proteasome subunit beta (Trypanosoma cruzi) (UniProt O96673); assay: Trypanosoma cruzi proteasome chymotrypsin-like activity (TcProtChymo) assay.; further: in the data most compounds retested in dose-response had high values; assay type: functional; settings: 9.37 µM
T3 sequence (whole entry): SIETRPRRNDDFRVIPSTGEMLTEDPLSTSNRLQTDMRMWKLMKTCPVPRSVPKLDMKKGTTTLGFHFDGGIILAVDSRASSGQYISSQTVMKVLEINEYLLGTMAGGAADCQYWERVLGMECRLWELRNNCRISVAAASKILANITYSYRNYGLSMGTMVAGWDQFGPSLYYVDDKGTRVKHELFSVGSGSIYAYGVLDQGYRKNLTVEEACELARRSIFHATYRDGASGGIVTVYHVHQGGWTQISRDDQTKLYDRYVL

Homo sapiens = species on record: Homo sapiens; assay: To identify inhibition of the IFN signalling (Jak-Stat) pathway via expression of an eGFP reporter gene under the control of an IFN-stimulated response element (ISRE) containing MxA promoter.; assay type: functional; settings: 30 µM
[6] = molecular target: T4, Tyrosyl-tRNA synthetase, putative (Trypanosoma cruzi (strain CL Brener)) (UniProt Q4DSP6); assay: Trypanosoma cruzi tyrosyl tRNA synthetase (TcYRS) _High Tyrosine SOP; assay type: functional; settings: 30 µM; further: in the data most compounds retested in dose-response had high values
T4 sequence (whole entry): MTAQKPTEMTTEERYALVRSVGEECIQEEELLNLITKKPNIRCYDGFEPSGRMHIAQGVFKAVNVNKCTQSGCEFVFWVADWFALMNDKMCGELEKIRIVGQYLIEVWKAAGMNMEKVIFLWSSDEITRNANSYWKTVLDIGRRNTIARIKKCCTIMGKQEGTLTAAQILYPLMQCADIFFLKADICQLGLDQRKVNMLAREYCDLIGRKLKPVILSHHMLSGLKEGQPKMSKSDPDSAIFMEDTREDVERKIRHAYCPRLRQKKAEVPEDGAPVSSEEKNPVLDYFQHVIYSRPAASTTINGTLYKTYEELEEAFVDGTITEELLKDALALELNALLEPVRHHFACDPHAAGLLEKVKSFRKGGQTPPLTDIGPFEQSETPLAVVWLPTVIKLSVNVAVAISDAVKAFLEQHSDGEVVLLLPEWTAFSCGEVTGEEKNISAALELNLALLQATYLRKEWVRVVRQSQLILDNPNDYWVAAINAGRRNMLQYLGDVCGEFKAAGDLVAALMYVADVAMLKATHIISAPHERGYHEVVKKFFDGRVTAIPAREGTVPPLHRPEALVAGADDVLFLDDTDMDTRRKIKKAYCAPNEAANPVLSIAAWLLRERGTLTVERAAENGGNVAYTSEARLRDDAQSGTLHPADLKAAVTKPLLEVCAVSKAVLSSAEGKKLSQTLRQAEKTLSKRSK

[7] = molecular target: T4, Tyrosyl-tRNA synthetase, putative (Trypanosoma cruzi (strain CL Brener)); assay: Trypanosoma cruzi tyrosyl tRNA synthetase (TcYRS) SOP; assay type: functional; settings: 30 µM
[8] = molecular target: Chromo domain-containing protein 1 (Saccharomyces cerevisiae (strain ATCC 204508 / S288c) (Baker's yeast)) (UniProt P32657); assay: ScCHD-1 Enzyme Inhibition Assay; assay type: functional; settings: 30 µM; further: in the data most compounds retested in dose-response had high values
Sequence of Chromo domain-containing protein 1 (Saccharomyces cerevisiae (strain ATCC 204508 / S288c) (Baker's yeast)) (P32657 whole entry, the tested form may be a part): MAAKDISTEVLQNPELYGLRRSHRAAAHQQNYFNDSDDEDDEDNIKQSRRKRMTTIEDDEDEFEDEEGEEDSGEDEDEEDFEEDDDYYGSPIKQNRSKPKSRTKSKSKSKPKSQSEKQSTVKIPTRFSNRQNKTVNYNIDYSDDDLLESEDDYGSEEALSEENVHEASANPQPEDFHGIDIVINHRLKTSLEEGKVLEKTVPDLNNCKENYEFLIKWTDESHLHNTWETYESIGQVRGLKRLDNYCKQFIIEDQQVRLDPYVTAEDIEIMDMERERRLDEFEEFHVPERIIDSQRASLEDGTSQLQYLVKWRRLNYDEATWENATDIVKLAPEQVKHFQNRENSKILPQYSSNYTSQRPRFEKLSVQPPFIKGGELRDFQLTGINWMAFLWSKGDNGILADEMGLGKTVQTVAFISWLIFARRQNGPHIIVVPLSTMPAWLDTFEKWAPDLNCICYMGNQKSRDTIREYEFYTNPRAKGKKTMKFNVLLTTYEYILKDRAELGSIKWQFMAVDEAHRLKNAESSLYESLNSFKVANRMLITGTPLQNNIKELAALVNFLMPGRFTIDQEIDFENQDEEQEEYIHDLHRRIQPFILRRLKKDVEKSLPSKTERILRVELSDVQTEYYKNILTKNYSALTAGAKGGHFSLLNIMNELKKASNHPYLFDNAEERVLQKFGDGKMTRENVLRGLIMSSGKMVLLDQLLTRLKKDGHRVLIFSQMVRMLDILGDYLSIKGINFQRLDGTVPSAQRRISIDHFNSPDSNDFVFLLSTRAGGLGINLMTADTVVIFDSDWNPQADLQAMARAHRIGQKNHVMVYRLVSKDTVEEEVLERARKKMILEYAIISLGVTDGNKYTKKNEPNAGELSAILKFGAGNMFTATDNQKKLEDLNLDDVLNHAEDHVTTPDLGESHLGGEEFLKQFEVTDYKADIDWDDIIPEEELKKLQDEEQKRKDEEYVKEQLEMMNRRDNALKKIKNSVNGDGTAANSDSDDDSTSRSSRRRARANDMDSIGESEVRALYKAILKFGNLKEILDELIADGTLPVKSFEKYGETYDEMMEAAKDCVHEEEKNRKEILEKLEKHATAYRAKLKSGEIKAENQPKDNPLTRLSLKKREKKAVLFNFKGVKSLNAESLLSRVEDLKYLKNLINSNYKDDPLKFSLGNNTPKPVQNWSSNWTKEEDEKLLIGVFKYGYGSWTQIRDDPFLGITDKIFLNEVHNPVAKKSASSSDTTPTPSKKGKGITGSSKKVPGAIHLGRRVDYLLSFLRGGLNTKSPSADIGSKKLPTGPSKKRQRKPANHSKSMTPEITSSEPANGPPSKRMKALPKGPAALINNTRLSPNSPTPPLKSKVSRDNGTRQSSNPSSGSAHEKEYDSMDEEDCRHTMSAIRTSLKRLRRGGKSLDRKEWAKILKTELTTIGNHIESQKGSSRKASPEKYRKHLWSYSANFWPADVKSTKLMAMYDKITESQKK

Sequence of Protein translocase subunit SecA (Escherichia coli (strain K12)) (P10408 whole entry): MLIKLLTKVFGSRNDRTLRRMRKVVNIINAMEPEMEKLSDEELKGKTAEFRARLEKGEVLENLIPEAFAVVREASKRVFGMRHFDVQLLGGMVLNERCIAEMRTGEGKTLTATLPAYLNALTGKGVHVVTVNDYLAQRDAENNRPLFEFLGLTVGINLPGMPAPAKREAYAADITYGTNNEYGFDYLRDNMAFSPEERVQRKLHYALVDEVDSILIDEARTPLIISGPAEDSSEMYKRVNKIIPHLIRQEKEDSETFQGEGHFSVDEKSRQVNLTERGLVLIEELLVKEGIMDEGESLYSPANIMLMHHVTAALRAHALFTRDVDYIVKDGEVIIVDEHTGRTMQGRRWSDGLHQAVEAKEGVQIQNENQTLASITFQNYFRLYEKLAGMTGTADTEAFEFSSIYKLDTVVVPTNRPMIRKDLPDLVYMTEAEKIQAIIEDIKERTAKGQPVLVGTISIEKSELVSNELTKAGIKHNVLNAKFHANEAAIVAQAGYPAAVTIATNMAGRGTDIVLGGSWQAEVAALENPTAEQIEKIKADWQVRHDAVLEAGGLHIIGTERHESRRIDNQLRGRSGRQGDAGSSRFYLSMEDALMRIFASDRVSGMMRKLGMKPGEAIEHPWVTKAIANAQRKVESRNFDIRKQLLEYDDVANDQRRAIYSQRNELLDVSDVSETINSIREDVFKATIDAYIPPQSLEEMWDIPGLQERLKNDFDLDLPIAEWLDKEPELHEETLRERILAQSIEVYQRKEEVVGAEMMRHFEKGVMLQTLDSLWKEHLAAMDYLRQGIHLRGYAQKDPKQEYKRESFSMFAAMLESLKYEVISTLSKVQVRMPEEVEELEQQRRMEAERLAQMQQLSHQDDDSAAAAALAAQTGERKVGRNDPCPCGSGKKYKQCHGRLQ

SMILES	Percent Effect [1] [%]	Percent Effect [2] [%]	Percent Effect [3] [%]	Percent Effect (Trypanosoma cruzi) [%]	Percent Effect [4] [%]	Percent Effect [5] [%]	Percent Effect (Homo sapiens) [%]	Percent Effect [6] [%]	Percent Effect [7] [%]	Percent Effect [8] [%]
COCc1cccc(NS(=O)(=O)c2cc(C(=O)O)cs2)c1	-3.18	5.13	-6.44	2.91	2.46	8.11	4.97	3.35	13.2	-5.54
CN(C)c1ccc(C(=O)NCC2(c3ccccc3)CCOCC2)cc1	-0.155	22.7	-5.97	1.38	-2.21	15.4	9.64	0	15	-24.2
Cc1ccc(C(=O)N2CCC3(CC2)COC(COc2ccccn2)C3)o1 (stereo not given)	-7	19.5	6.32	2.24	-2.83	7.33	-10.8	5.79	12.8	18.6
O=S(=O)(NCCN1CCCCC1Cn1cncn1)c1ccccc1 (stereo not given)	-1.12	0	6.15	1.68	7.99	-5.61	-18.3	1.96	9.41	-1.75
Cc1cccnc1C(=O)N1CCCC(c2[nH]ncc2S(C)(=O)=O)C1 (stereo not given)	-0.892	4	0.0565	-4.54	3.1	0.985	20	5.29	7.5	-20.1
Cc1noc(C)c1C(=O)N1CC[C@H]2C[C@@H](c3ccncn3)O[C@@H]2C1	-7.73	6.49	0.544	-1.46	-2.43	11.7	-4.26	5.79	15.4	-2
O=C(CCc1cc2n(n1)CCN(Cc1ncc[nH]1)C2)N1CCCC1	-3.73	18.9	0.852	1.07	13.6	14.4	15.1	4.79	19.5	-1.96
CCn1ncnc1C1CC(=O)NCc2nc3ccccn3c21 (stereo not given)	-7.68	10.8	16.9	6.11	10.8	4.62	14.8	5.85	9.76	84
Cc1ccc(C(CNC(=O)NCc2cc[nH]n2)N2CCOCC2)o1 (stereo not given)	-3.05	12.8	-4.81	-4.04	0.82	14.1	24.3	2.39	10.8	-3.31
CN(C)[C@@H]1CN(Cc2ccco2)C[C@@H]2CCCO[C@@H]21	-2.22	6.49	-4.86	-5.16	-1.22	9.27	3.2	-0.526	7.69	-3.13
Cc1cc(C)n(CC2CCCN2CCc2ccncc2)n1 (stereo not given)	-5.42	7.69	-18.5	12.5	-2.87	17.1	5.12	3.35	20.5	-3.37

Source: ChEMBL document CHEMBL3988442, “University of Dundee, Small-Polar-MMV Screening Library” (2021)
